Values joined by “and” are separate entries in the source; they are usually repeats but may differ in a detail not shown here. Equal entries are not always repeated. Records with an inconclusive call do not appear. Active and inactive are the calls of the source. Calls follow the shape of the dose curve; as a rule, active = well fitted antagonist curve with a large enough effect in the main read-out, with a control signal flat; inconclusive = small, poorly fitted or top-dose-only effect; inactive = no such curve, though single readings can be large or run the other way.

Sequence of Neuropeptide S receptor (Homo sapiens) (Q6W5P4 whole entry, looked up): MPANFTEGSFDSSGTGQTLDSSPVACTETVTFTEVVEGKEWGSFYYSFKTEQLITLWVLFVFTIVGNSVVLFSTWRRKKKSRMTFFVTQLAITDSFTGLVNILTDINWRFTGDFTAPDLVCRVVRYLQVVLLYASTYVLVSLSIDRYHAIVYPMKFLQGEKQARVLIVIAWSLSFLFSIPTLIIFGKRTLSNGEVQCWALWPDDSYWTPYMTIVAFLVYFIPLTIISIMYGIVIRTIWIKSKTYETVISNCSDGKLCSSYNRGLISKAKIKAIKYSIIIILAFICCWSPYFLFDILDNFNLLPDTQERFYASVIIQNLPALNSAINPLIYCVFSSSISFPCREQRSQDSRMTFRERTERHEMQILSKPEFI

In the experiment the target is Neuropeptide S receptor (Homo sapiens) (UniProt Q6W5P4). The experiment can be described thus: Confirmation Concentration-Response Assay for Antagonists of the Neuropeptide S Receptor: Calcium Signal Transduction, SAR for Probe. The following applies: CHO-NPSR cells, NPS-induced calcium fluorescence, FDSS; series mostly up to 50.9 µM. An excerpt:
NIH Chemical Genomics Center [NCGC] NIH Molecular Libraries Probe Production centers Network [MLPCN] MLPCN Grant: X01-DA026210-01 Assay Submitter (PI): Heilig, Markus Alexander NCGC Assay Overview: Neuropeptide S receptor (NPSR), previously known as GPR154, is a recently de-orphanized G protein coupled receptor. Its endogenous ligand is the 20 amino acids peptide Neuropeptide S (NPS). […] NPS and its receptor are found in various tissues. Specifically they are highly expressed in brain areas that have been implicated in modulation of arousal, stress and anxiety. Central administration of NPS in mice produces an unusual profile of activity by inducing wakefulness and arousal, while at the same time suppressing anxiety. Therefore, NPSR may represent a novel drug target for the treatment of sleep and anxiety disorders. To identify NPSR antagonists, we developed a cell-based assay with transfected NPS receptor. NPS can stimulate the production of cAMP as well as release intracellular calcium in Chinese hamster ovary cells stably expressing NPS receptor. This change in intracellular calcium can be detected using a calcium indicator dye on a calcium imaging plate reader system (FDSS).
NCGC Assay Protocol Summary: A Chinese hamster ovary (CHO) cell line stably expressing the NPS receptor (CHO-NPSR) was obtained from Dr. Heilig lab at NIAAA and maintained in F-12 Kaighn's media (Invitrogen, Carlsbad, CA, 21127) supplemented with 10 % FBS, 100 units/ml penicillin, 100 ug/ml streptomycin and 250 ug/ml geneticin at 37C, 5% CO2 in a humidified atmosphere. Before the assay, aliquots of cells were frozen and stored at -135C. The assay was performed on a FDSS-7000 kinetic plate reader in 1536-well format. For both agonist (1-220s) and antagonist (221-400s) phases, the maximums of kinetic fluorescence responses were converted separately into text files using the instrument's software data export utility. Data for agonist response were normalized to the controls for basal activity (DMSO only) and 100% activation (NPS). […] AC50 values were determined from concentration-response data modeled with the standard Hill equation. NPS 1536-well FDSS assay protocol: (1) Frozen CHO-NPSR cells were thaw, washed once with fresh media and resuspended in F-12 Kaighn's media supplemented with 10 % FBS, 100 units/ml penicillin and 100 ug/ml streptomycin. Cells were plated at 3 ul/well (1200 cells) to black, clear-bottom, tissue-culture treated 1536-well plates, and then cultured at 37C, 5 % CO2 for 16 to 30 hours. (2) Add 3 ul of calcium dye (from High Performance PBX Calcium Assay Kit, BD Biosciences). The calcium dye was prepared according to the manufactory's instruction. (3) Incubation at 37C, 5 % CO2 for 60 to 120 min. (4) Load plates to FDSS-7000. The following steps were performed on FDSS-7000. (5) Record fluorescent background (Ex 480 nm, Em 520-560 nm) for 10 s. (6) Add 23 nl/well of compound in DMSO solution. The final titration for each compound was between 0.6 nM and 46 uM. Record agonist response for 210 s. (7) Add 2 ul of stimulation reagent (1X HBSS buffer, 0.1% BSA, 60 nM NPS). Record antagonist response for 140 s. Keywords: MLSMR, MLPCN, NIH Roadmap, qHTS, NCGC, NPS, Neuropeptide S Antagonists
As to `Cc1c(P(=S)(c2ccccc2)c2ccccc2)c2ccccc2n1C`, the Potency entry is “inactive”.

Consider `Cc1c(P(=S)(c2ccccc2)c2ccccc2)[n+]2ccccc2n1CCCc1ccccc1`, for which the Potency was 0.0552 µM (active).

Turning to `Cc1nc2ccccn2c1P(=S)(c1ccccc1)c1ccccc1`, the Potency was 9.79 µM (active).

`C[C@H]1CCCC(=O)CCCCCc2cc(O)cc(O)c2C(=O)O1`: the Potency result is “inactive”.

Consider `Cc1c(P(=S)(c2ccccc2)c2ccccc2)[n+]2ccccc2n1CCc1ccccc1`, for which the Potency was 1.38 µM (active).

As for `S=P(c1ccccc1)(c1ccccc1)c1c(-c2ccccc2)[nH]c2ccccc12`, the Potency entry was “inactive”.

As for `CC(=O)Nc1cc([As](=O)(O)O)ccc1O`, the Potency entry was “inactive”.

For `C=C(C=O)C[C@@H]1C[C@H](O)C2OC3C[C@]4(C)OC5/C=C\CC6OC7C(CC=CCC6OC5CCCC4OC3CC2O1)OC1CC2OC3CC(=O)OC3C[C@@H](C)C[C@@]2(C)OC1C[C@@H]7C` (stereo partly drawn), the Potency is 0.501 µM (active).

`Cn1c(-c2ccccc2)c(P(=S)(c2ccccc2)c2ccccc2)c2ccccc21`: the Potency entry was “inactive”.

Take `Cc1c(P(=S)(c2ccccc2)c2ccccc2)[n+]2ccccc2n1Cc1ccccc1`: the Potency is 1.74 µM (active).

`Cc1c(P(=S)(c2ccccc2)c2ccccc2)[n+]2ccccc2n1C`: the Potency was 199 nM (active) and 251 nM (active) and 220 nM (active).

With `CNc1ccc2oc(C[C@H]3O[C@@]4(CC[C@H]3C)O[C@H]([C@H](C)C(=O)c3ccc[nH]3)[C@H](C)C[C@H]4C)nc2c1C(=O)O`, the Potency is 0.0158 µM (active).

Regarding `S=P(c1ccccc1)(c1ccccc1)c1c[n+](Cc2ccccc2)c2ccccn12`, the Potency is 6.93 µM (active).

For the compound `C=C1C(=O)O[C@@H]2C[C@@H](C)[C@@H]3C=CC(=O)[C@@]3(C)[C@@H](OC(=O)CC(=O)O[C@H]3[C@@H]4C(=C)C(=O)O[C@@H]4C[C@@H](C)[C@@H]4C=CC(=O)[C@]43C)[C@H]12`, the Potency is 0.0891 µM (active).

Regarding `Cc1c(P(=S)(c2ccccc2)c2ccccc2)[n+]2ccccc2n1C/C=C/c1ccccc1`, the Potency is 0.0438 µM (active).

With `CCOC(=O)c1c(-n2c(C)cc(C=C3C(=O)NC(=S)NC3=O)c2C)sc2c1CCCC2`, the Potency was 2 µM (active).

For `S=P(c1ccccc1)(c1ccccc1)c1cnc2ccccn12`, the Potency is 12.3 µM (active).

On to `Cn1cc(P(=S)(c2ccccc2)c2ccccc2)c2ccccc21`, for which the Potency result was “inactive”.

The values above are taken from PubChem BioAssay AID2567 (National Center for Advancing Translational Sciences (NCATS), 2010).
